PubChem BioAssay AID504832 (National Center for Advancing Translational Sciences (NCATS), 2011)
About 18,000 (5.8%) of roughly 310,000 compounds were called active. About 22% were inconclusive and are not listed. What follows is part of a selection rich in actives, with near analogues and random picks from the rest. A call without a number means that no potency is given here. Values without a mark were called inactive. The call rests on the fitted dose curve; in most records, active means well fitted inhibition curve with a large enough effect; inconclusive means small, poorly fitted or top-dose-only effect, or another doubt; inactive means no such curve, though single readings can be large or run the other way.

Experiment: Primary qHTS for delayed death inhibitors of the malarial parasite plastid, 48 hour incubation
Conditions: P. falciparum luciferase growth in erythrocytes; series mostly up to 28.7 µM
Method in brief: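 A one-generation exposure of luciferase-tagged malaria parasites in RPMI 1640/Albumax erythrocyte culture, 37 C and 5% CO2. Inhibition is inferred from decreased luminescence after adding detection reagent.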
Potency means the concentration at half of the fitted maximal effect.

Compound	Potency	activity change, negative = inhibition
O=Cc1cn(-c2ccccc2)nc1-c1ccccn1	inactive	–
CC(OC(=O)CN1C(=O)C2CCCCC2C1=O)C(=O)Nc1ncc(Cl)cc1Cl (stereo not drawn)	inactive	–
COc1cccc2sc(N(CCCN(C)C)C(=O)C(c3ccccc3)c3ccccc3)nc12	13.1 µM (active)	–
CCOCC(=O)Nc1ncc(S(=O)(=O)c2ccc([N+](=O)[O-])cc2)s1	inactive	–
C[C@H](NC(=O)c1nc[nH]c1C(=O)NCC(=O)OC(C)(C)C)C(=O)OCc1ccccc1	inactive	–
O=C(NCC1(N2CCCCC2)CCCCC1)c1ccc(NS(=O)(=O)c2ccc(F)cc2)cc1	14.7 µM (active)	–
COc1ccc(NC(=O)c2nc(-n3nc(C)cc3C)ccc2Cl)cc1Cl	inactive	–
O=C(c1ccncc1)N1CCN(S(=O)(=O)c2cc(C(F)(F)F)cc(C(F)(F)F)c2)CC1	11.7 µM (active)	–
CCCC(C)c1nnc(NC(=O)C2CC(=O)N(c3ccc(OCC)cc3)C2)s1 (stereo not drawn)	inactive	–
COCCNc1ncnc2c1nc1n2CCCC1	inactive	–
c1ccc(-c2noc(-c3cccs3)n2)nc1	inactive	–
O=C1NC[C@@H](Cc2ccc(O)cc2)N(CCc2cccc(F)c2)C1=O	inactive	–
CC(C)c1nc(SCC(=O)Nc2cccc(C(=O)O)c2)c2c3c(sc2n1)CCCC3	inactive	–
CCOC(=O)N1CCC(c2cc(=O)n(-c3ccccc3)[nH]2)CC1	9.28 µM (active)	–
O=S(=O)(c1ccc(Cl)s1)N1CCC2(CC1)OCCO2	inactive	–
CN(C)S(=O)(=O)c1ccc(C(=O)NCC2(N3CCOCC3)CCCCC2)cc1	inactive	–
COc1ccc(CCN(C)CCN2C(=O)c3ccccc3C2=O)cc1OC	inactive	–
Cc1ccc(NC(=O)COc2ccc(/C=N\NC(=O)c3cccnc3)cc2)cc1C	inactive	–
CC1CCN(S(=O)(=O)c2ccc(S(=O)(=O)NCc3ccco3)cc2)CC1	inactive	–
O=C(Cc1ccccc1)Nc1ccc(NC(=O)c2cccnc2)cc1	inactive	–
O=C(O)C1CCCCC1C(=O)N1CCN(S(=O)(=O)c2ccc(F)cc2)CC1 (stereo not drawn)	inactive	–
CCOC(=O)c1cccc(NS(=O)(=O)c2c(C(=O)N3CCCCCC3)c(C)n(C)c2C)c1	inactive	–
CCC1(c2ccccc2)C(=O)NC(=O)N(C)C1=O (stereo not drawn)	16.9 µM (active)	–
CN(C)P(=S)(Nc1ccccc1)C(Cl)(Cl)Cl (stereo not drawn)	11.7 µM (active)	–
CC(C)c1ccc(Nc2ncccc2C#N)cc1	inactive	–
Cc1onc(C(=O)NN)c1C(=O)N1CCN(C(c2ccccc2)c2ccccc2)CC1	5.86 µM (active)	–

Compound	Potency	activity change, negative = inhibition
CS(=O)(=O)Nc1cccc(C2=NN(C(=O)c3cccc(F)c3)C(c3cccs3)C2)c1 (stereo not drawn)	11.7 µM (active)	–
Cc1cc(=O)oc2c(C)c(OCC(=O)N3CCN(Cc4ccc5c(c4)OCO5)CC3)ccc12	inactive	–
Cc1ccc(C2=NN(C(=O)CSc3nc(N)cc(N)n3)C(c3ccco3)C2)cc1 (stereo not drawn)	inactive	–
CCOc1ccc(S(=O)(=O)Nc2ccc(OC)nc2)cc1	inactive	–
Cc1ccc(C)c(NC(=O)COC(=O)CSc2ccccc2)c1	inactive	–
CC1=C(C(N)=O)C(c2ccc(F)cc2)n2nc(CCCO)nc2N1 (stereo not drawn)	inactive	–
COc1ccc(CN2C(=O)CN=C2Nc2ccc(C)cc2C)cc1	inactive	–
CCNC(=S)Nc1cccc(Cl)c1C	inactive	–
Cc1c(C)c(C)c(S(=O)(=O)NCCc2ccccn2)c(C)c1C	inactive	–
COc1ccc2nc(C)cc(Nc3cccc(C(=O)O)c3)c2c1	inactive	–
O=C(O)c1ccc(OCC2CCCO2)cc1 (stereo not drawn)	inactive	–
O=C(Oc1ccc2c(c1)CCC2)N1CCOCC1	inactive	–
CCOC(=O)c1c(-c2ccccc2)oc2cc(Br)c(O)c(C=O)c12	9.28 µM (active)	–
CCSc1nc2sc3c(c2c(=O)[nH]1)CC(C)(C)OC3	inactive	–
COCCCNC(=O)[C@H]1N2C(=O)c3ccccc3C2SC1(C)C (stereo partly drawn)	inactive	–
Cn1c(SCC(=O)N2CCCC2)nnc1-c1cccs1	inactive	–
CCC1=C(OC(=O)N(CC)CC)N2C(=O)OC(=NCCc3c[nH]c4ccccc34)[C@]2(C)[C@H]2C1=CC[C@H]1C(=O)N(CC)C(=O)[C@H]12	9.28 µM (active)	–
COc1cccc(/C=N/Nc2cc(C)nc(-c3ccccc3O)n2)c1O	3.7 µM (active)	–
O=C(Nc1cccc(NC(=O)c2ccc(Br)cc2)c1)c1ccccc1	inactive	–
CC(=O)c1ccc(S(=O)(=O)N2CCC3(CC2)OCCO3)cc1	inactive	–
COc1ccc(-c2nnc(SCc3cccnc3)o2)cc1	inactive	–
CCC1CCCCN1CCCNC(=O)c1cc2c(Cl)nc3ccccc3c2s1 (stereo not drawn)	11.7 µM (active)	–
CC(Cc1ccccc1)NCCC(c1ccccc1)c1ccccc1 (stereo not drawn)	10.4 µM (active)	–
C[C@H](NC(=O)c1nc[nH]c1C(=O)N[C@@H](C)C(=O)OC(C)(C)C)C(=O)OC(C)(C)C	9.28 µM (active)	–
CC(=O)N1CCN(CC(=O)Nc2ccc(C)c(F)c2)CC1	–	-12.4% [at 0.00184 µM]
NS(=O)(=O)c1ccc(NC(=S)N2CCCC2)cc1	inactive	–

Compound	Potency	activity change, negative = inhibition
O=C(CN(C(=O)c1nsc(Cl)c1Cl)c1cccc(F)c1)NC1CCCC1	inactive	–
COc1ccc(-c2nnc(SC(C)C#N)o2)cc1 (stereo not drawn)	inactive	–
CCOc1ccc(S(=O)(=O)NCCC(=O)N2CCCCCCC2)cc1	inactive	–
O=S(=O)(Nc1ccc2nc(N3CCOCC3)sc2c1)c1ccccc1	inactive	–
Cc1ccc(C)c(N2CCN(C(=O)CCCCCn3c(=S)[nH]c4ccc(N5CCOCC5)cc4c3=O)CC2)c1	7.38 µM (active)	–
CC(=O)Nc1ccc(NC(=O)C(NS(=O)(=O)c2ccc3c(c2)OCCO3)C(C)C)cc1 (stereo not drawn)	inactive	–
CN(C(=O)c1cccc([N+](=O)[O-])c1)c1ccccc1C(=O)NCc1ccccc1	inactive	–
O=C(CN1C(=O)C2C3CCC(C3)C2C1=O)Oc1ccc2ccccc2c1 (stereo not drawn)	inactive	–
CC(=O)N/C(=C\c1ccccc1)C(=O)OC(C)C(=O)N(C)c1ccccc1 (stereo not drawn)	inactive	–
CCOC(=O)CNC(=O)N1c2ccccc2Sc2ccccc21	inactive	–
C#CCOCCOCCOCCNc1nc(N2CCN(C(=O)[C@H](C(C)C)n3cc(CCO)nn3)CC2)nc(N2CCN(C(=O)[C@H]([C@@H](C)CC)n3cc(CCCN=C(N)N)nn3)CC2)n1	inactive	–
O=C(COC(=O)CNC(=O)C1CCCCC1)Nc1cccc(F)c1	inactive	–
COc1ccccc1/C=C1\SC(=O)N(CCC(=O)N(C)C2CCS(=O)(=O)C2)C1=O (stereo not drawn)	inactive	–
Cc1ccc(S(=O)(=O)N(C)C)cc1NC(=O)c1ccc(-n2cncn2)c([N+](=O)[O-])c1	inactive	–
COC/C=C/C1=CC2=CC(=O)C(C)(OC(=O)CCC(=O)OC)C(=O)C2=CO1 (stereo not drawn)	inactive	–
O=S(=O)(NCCc1ccc(Cl)cc1)c1cccs1	inactive	–
Cc1cccc(C)c1NC(=S)N1CCCCCC1	inactive	–
COc1cc(S(=O)(=O)Nc2ncn[nH]2)ccc1Cl	inactive	–
Cc1ccc(C)c(N2CCN(C(=O)CCCCn3c(=O)[nH]c4ccccc4c3=O)CC2)c1	inactive	–
COC(=O)c1ccc(CSc2ccccc2C)o1	inactive	–
O=c1oc(/C=C/c2ccccc2)nc2ccccc12	inactive	–
COCc1c(C(=O)N/N=C(\C)c2ccncc2)nnn1-c1nonc1N	inactive	–
O=C(N/N=C/c1ccccn1)c1ccc(S(=O)(=O)N2CCCCCC2)cc1	inactive	–
COC(=O)C1(O)CC(C(C)C)=NN1C(=O)c1ccc(Cl)cc1 (stereo not drawn)	inactive	–
Cc1nn(-c2ccccc2)c(C)c1C(=O)OCC(=O)NC(=O)NC1CCCCC1	inactive	–
CN(CCc1ccccc1)c1ccc([N+](=O)[O-])cn1	inactive	–

Compound	Potency	activity change, negative = inhibition
O=C(Nc1ccc(Cl)c(Cl)c1)c1ccccc1NC(=O)C1CC=CCC1C(=O)O (stereo not drawn)	inactive	–
O=C(Nc1ncccc1O)c1ccc(S(=O)(=O)N2CCCC2)cc1	3.29 µM (active)	–
CCOC(=O)N1CCN(S(=O)(=O)c2cc(Br)cc3c2N(C(=O)C2CC2)CC3)CC1	inactive	–
O=C(O)[C@@H](S)[C@H](S)C(=O)O	4.26 µM (active)	–
COc1ccccc1/C=N\Nc1cc(C)nc(-n2nc(C)cc2C)n1	1.65 µM (active)	–
COc1ccccc1N1CCN(Cc2cc(OC)c3c(c2)OCO3)CC1	inactive	–
Cc1cc(OCC(=O)N(C)c2c(N)n(Cc3ccccc3)c(=O)[nH]c2=O)c(C(C)C)cc1Cl	inactive	–
c1ccc(-n2nnnc2-c2cccnc2)cc1	inactive	–
Cc1ccc(NC(=O)CN2CCc3ccccc3C2)cc1C	inactive	–
COc1ccc(C(=O)Nc2nc(-c3ccc(OC)cc3)c(-c3ccc([N+](=O)[O-])cc3)s2)cc1	inactive	–
CCn1c(SCC(=O)NC2CC2)nnc1-c1ccncc1	inactive	–
C[N+]12CN3CN(CN(C3)C1)C2	13.1 µM (active)	–
Cc1ccc(S(=O)(=O)NCCC(=O)Nc2cccc(S(N)(=O)=O)c2)cc1C	inactive	–
CCC1(C)NC(=O)N(CC(=O)N2CCN(c3cccc(Cl)c3)CC2)C1=O (stereo not drawn)	inactive	–
O=C(COC(=O)c1ccccc1)Nc1ccc(Cl)cc1C(=O)c1ccccc1	inactive	–
O=c1c2ccccc2nc(/C=C/c2ccc(F)cc2)n1-c1ccccc1O	13.1 µM (active)	–
Cc1ccc(NC(=O)NC(=O)c2ccccc2)cc1F	inactive	–
Cc1ccc(CNC(=O)C(=O)c2cn(CC(=O)N3CCOCC3)c3ccccc23)cc1	inactive	–
COc1cc(C(=O)N(C)Cc2cccc(OC)c2OC)ccc1OCC(=O)Nc1cccc(C(F)(F)F)c1	11.7 µM (active)	–
CCc1noc(C)c1C(=O)Nc1nc2ccc(OC)cc2s1	inactive	–
C=CCNc1scc(-c2ccccc2)[n+]1CC=C	4.15 µM (active)	–
Cc1ccccc1-c1nc(C#N)c(NCc2ccco2)o1	inactive	–
Cc1ccc(S(=O)(=O)Nc2nc(C)cc(N/N=C/c3ccc(O)cc3)n2)cc1	inactive	–
COc1c(C)c2c(c(O)c1C/C=C(\C)CCC(=O)O)C(=O)OC2	2.56 µM (active)	–
COc1ccc(C2CC(c3ccccc3)=NN2C(=O)CSc2nccc(=O)[nH]2)cc1 (stereo not drawn)	inactive	–
